Measurements: PubChem BioAssay (NCI)
About 79,000 compounds went through this panel and 15% of them were active in at least one assay; those are over-represented in the sample as a whole. Unmarked numbers belong to inactive results. Rule as the data show it: active = growth inhibition above about 70%; inactive = the rest.

assay: NCI Yeast Anticancer Drug Screen. Data for the cln2 rad14 strain (AID 165);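 also: 0% = growth equal to vehicle treated cultures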; settings: S. cerevisiae cln2 rad14 strain, at 50.0 µM, hits give high values
Description: Growth inhibition of yeast strains with defined genetic alterations is measured as a screen for potential anti-cancer activity. Selected strains with alterations in DNA damage repair or cell cycle control were exposed to compounds and growth inhibition was measured relative to vehicle treated controls. The strain used in this assay is cln2 rad14

First: ClCc1cccc2c(CCl)cccc12
Second: Nc1ccc2ccccc2c1-c1c(N)ccc2ccccc12
The growth inhibition of the first is higher: 33% for the first, 1.1% for the second.

First: O=C(O)c1ccc(OCc2ccccc2)cc1
Second: O=C(OCc1ccccc1)n1nnc2ccccc21
The growth inhibition of the first is higher: -1.85% for the first, -17.2% for the second.

Compared with COC(=O)c1ccccc1C(=O)c1c(C)cc(C)cc1C, CCc1ccccc1C(=O)N(CC)CC is higher in growth inhibition: -64% for the first, 32% for the second.

Going from C=C1C(=O)C2CCC1C2 (stereo not given) to Cc1ccc(C2CCCCC2)cc1Br, the growth inhibition rises from -3.2% to 3.15%.

First: CC1CC2C3CCC4=CC(=O)CCC4(C)C3CCC2(C)C1(O)C(=O)CO (stereo not given)
Second: C=C(C)[C@@H]1CC[C@]2(CO)CC[C@]3(C)[C@H](CC[C@@H]4[C@@]5(C)CC[C@H](O)C(C)(C)[C@@H]5CC[C@]43C)[C@@H]12
The growth inhibition of the first is lower: -44% for the first, 11.8% for the second.

Going from CN1C(=O)NC(c2ccc(Cl)cc2)(c2ccc(Cl)cc2)C1=O to Clc1ccc(/C=C/c2ccccn2)cc1, the growth inhibition falls from -11.9% to -16.2%.

Compared with CCCCc1ccc2nc(NC(=O)OC)[nH]c2c1, CCCCNC(=O)c1ccc(OCC)cc1 is lower in growth inhibition: 28.8% for the first, -16.4% for the second.

First: O=C(O)CSCC(=O)Nc1cc(C(F)(F)F)ccc1Cl
Second: Cc1ccc(S(N)(=O)=O)cc1Cl
The growth inhibition of the first is lower: -22.9% for the first, 5.8% for the second.

Going from CN(C)c1ccc(/C=C/C(=O)c2ccc(NC(N)=O)cc2)cc1 to O=C(Nc1ccc([N+](=O)[O-])cc1)C(=O)Nc1ccc([N+](=O)[O-])cc1, the growth inhibition rises from -51.6% to -7.55%.

Compared with NCC(O)C(O)C(O)C(O)CO (stereo not given), CC(=O)OC/C(C)=C\CC(C)COC(C)=O (stereo not given) is lower in growth inhibition: 23.2% for the first, 2.4% for the second.

First: Cc1ccc(O)c(N)c1
Second: Cc1nc(O)cc(=O)[nH]1
The growth inhibition of the first is higher: 2.35% for the first, -6.95% for the second.

Going from CC(O)C(F)(F)C(F)(F)C(F)(F)F (stereo not given) to CC(c1ccccc1)N(C)C (stereo not given), the growth inhibition rises from -2.1% to 7.6%.

Going from C=COC(=O)CCOCC(CC)CCCC (stereo not given) to Cn1c(=O)c2[nH]c(CCCCC(=O)O)nc2n(C)c1=O, the growth inhibition falls from -6.2% to -20.9%.

Compared with Nc1c(O)c(S(=O)(=O)O)c(O)c2c1C(=O)c1ccccc1C2=O, Cc1ccc(N2C(=O)c3cccc4c(N)c(S(=O)(=O)O)cc(c34)C2=O)cc1 is lower in growth inhibition: 30.9% for the first, -6.8% for the second.

First: CC(C)NC(=O)OCc1c(COC(=O)NC(C)C)c(-c2ccc(Cl)cc2)n2c1CCC2
Second: CCCNS(=O)(=O)c1ccc(Cl)cc1
The growth inhibition of the first is higher: 9.25% for the first, 1.55% for the second.

Going from CCOc1ccncc1[N+](=O)[O-] to C/C(=N\Nc1ccc([N+](=O)[O-])cc1[N+](=O)[O-])c1ccc(Br)cc1, the growth inhibition falls from -7% to -12.8%.

Compared with COC1OC(COC(C)=O)C(OC(C)=O)C(OC(C)=O)C1OC(C)=O (stereo not given), COC(C(=O)C(O)C(C)O)C1Cc2cc3cc(OC4CC(OC5CC(O)C(O)C(C)O5)C(O)C(C)O4)c(C)c(O)c3c(O)c2C(=O)C1OC1CC(OC2CC(O)C(OC3CC(C)(O)C(O)C(C)O3)C(C)O2)C(O)C(C)O1 (stereo not given) is higher in growth inhibition: -28.6% for the first, 6.95% for the second.

First: Cc1cc(C)cc(OCC(=O)O)c1
Second: CCOC(=O)c1cc(Cl)c(O)c(Cl)c1
The growth inhibition of the first is lower: -41% for the first, 11.7% for the second.

Going from CCCCn1cnc2c(=O)[nH]cnc21 to Cc1cc(=O)n(Nc2ccccc2)c(O)c1C#N, the growth inhibition rises from -14.8% to 2.65%.

Compared with CC(=O)C1C(=O)C(=O)N(c2cccc([N+](=O)[O-])c2)C1=O (stereo not given), Clc1cccc(Cl)c1CSc1nc2ccccc2n2cccc12 is higher in growth inhibition: -9.3% for the first, 17.6% for the second.
